Reference: PubChem BioAssay (NCI)
Several values for one entry are separate records, joined by “and”; a condition that tells them apart may be missing. Equal entries are not always repeated. About 83,000 compounds went through this panel and 20% of them were active in at least one assay; those are over-represented in the sample as a whole.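 How to read the values: 0–100, growth inhibition (40 = 60% inhibited); 0, no net growth; -100 to 0, cell death (-40 = 40% of starting cells died; -100 = all dead).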 Activity calls are given as the source filed them. The calls were made as follows: active = growth percent below 10; inactive = the rest.

Legend:
Test in all cases: NCI-60 one-dose screen, 48 h (100 = growth as untreated, 0 = no growth, -100 = all killed)
Settings in all cases: 10 µM unless noted
[1] = system: HCT-15 colon
[2] = system: HT29 colon
[3] = system: SNB-75 CNS
[4] = system: SNB-19 CNS
[5] = system: U251 CNS
[6] = system: PC-3 prostate
[7] = system: SK-MEL-5 melanoma
[8] = system: LOX IMVI melanoma
[9] = system: SK-MEL-28 melanoma
[10] = system: SK-MEL-2 melanoma
[11] = system: EKVX NSCLC
[12] = system: SN12C renal
[13] = system: UO-31 renal
[14] = system: TK-10 renal
[15] = system: ACHN renal
[16] = system: CAKI-1 renal
[17] = system: A498 renal
[18] = system: CCRF-CEM leukemia
[19] = system: MOLT-4 leukemia
[20] = system: UACC-62 melanoma

Structure (SMILES) | growth [1] | growth [2] | growth [3] | growth [4] | growth [5] | growth [6] | growth [7] | growth [8] | growth [9] | growth [10] | growth [11] | growth [12] | growth [13] | growth [14] | growth [15] | growth [16] | growth [17] | growth [18] | growth [19] | growth [20]
CCNC(=S)n1nc(SC)c(C(=O)OCC)c1N | 96.3% (inactive) | 102% (inactive) | 89.5% (inactive) | 93.6% (inactive) | 109% (inactive) | 102% (inactive) | 96.1% (inactive) | 95.4% (inactive) | 102% (inactive) | 105% (inactive) | 101% (inactive) | 97.6% (inactive) | 77.8% (inactive) | 106% (inactive) | 96.7% (inactive) | 86.7% (inactive) | 97.5% (inactive) | 106% (inactive) | 81.3% (inactive) | 
O=C(CC1(O)C(=O)Nc2ccc(Br)cc21)c1ccc(Cl)cc1 (centres undefined) | 109% (inactive) | 97.8% (inactive) | 81.8% (inactive) | 107% (inactive) | 94.6% (inactive) |  | 96.8% (inactive) | 99.3% (inactive) | 120% (inactive) | 97.2% (inactive) | 93.8% (inactive) | 102% (inactive) | 75.9% (inactive) | 123% (inactive) | 113% (inactive) | 98.9% (inactive) | 97.7% (inactive) | 103% (inactive) | 101% (inactive) | 98.1% (inactive)
O=C1Nc2ccccc2/C1=C/c1cccn1CCCCCn1c2ccccc2c(=O)c2ccccc21 | 28.9% (inactive) | 89.5% (inactive) | 86.7% (inactive) | 95.3% (inactive) | 93.4% (inactive) |  | 32.2% (inactive) | 80.3% (inactive) | 88.1% (inactive) | 84% (inactive) | 71.8% (inactive) | 97.1% (inactive) | 49.3% (inactive) | 93.8% (inactive) | 55.1% (inactive) | 65.9% (inactive) | 108% (inactive) | 44.9% (inactive) | 46% (inactive) | 48.2% (inactive)
N=C(N)SCc1c2ccccc2c(CSC(=N)N)c2ccccc12 | 93.9% (inactive) | 65.9% (inactive) | 89.5% (inactive) | 111% (inactive) | 61.1% (inactive) |  | 68.9% (inactive) | 55.7% (inactive) | 99% (inactive) | 79.2% (inactive) | 76.5% (inactive) | 53.7% (inactive) | 80.8% (inactive) | 98.5% (inactive) | 51.2% (inactive) | 61.7% (inactive) | 89.9% (inactive) | 6.24% (active) | -5.95% (active) | 72.9% (inactive)
COc1ccc(/C(C)=C(\c2ccc(OCCN3CCOCC3)cc2)c2ccc(OC(=O)C3CCCCC3)cc2)cc1 | 102% (inactive) | 102% (inactive) | 110% (inactive) | 107% (inactive) | 103% (inactive) | 104% (inactive) | 110% (inactive) | 102% (inactive) | 106% (inactive) | 104% (inactive) | 107% (inactive) | 113% (inactive) | 101% (inactive) | 104% (inactive) |  | 101% (inactive) | 110% (inactive) | 111% (inactive) | 117% (inactive) | 
C=C(C)[C@@H]1CC[C@]2(C(=O)O)CC[C@]3(C)[C@H](CC[C@@H]4[C@@]5(C)CCC(N)C(C)(C)[C@@H]5CC[C@]43C)[C@@H]12 (some centres undefined) | 29.4% (inactive) | -13.6% (active) | 95.8% (inactive) | 28.1% (inactive) | 5.5% (active) |  | 61% (inactive) | -51.1% (active) | -70.2% (active) | 93% (inactive) | 67.6% (inactive) | -7.83% (active) | 63.4% (inactive) | 47.8% (inactive) | 8.7% (active) | 48.6% (inactive) | 78.1% (inactive) | -8.42% (active) | 25.7% (inactive) | -51.7% (active)
Cc1nc2sc(C(=O)Nc3cccc(Cl)c3C)c(N)c2cc1C(O)c1ccccc1 (centres undefined) | 12.3% (inactive) | 11.8% (inactive) | 59.3% (inactive) | 34.7% (inactive) | 9.59% (active) |  | -37.5% (active) | 20.5% (inactive) | 53.9% (inactive) | 38.9% (inactive) | 41.6% (inactive) | 9.22% (active) | 40.6% (inactive) | 49.7% (inactive) | 22.5% (inactive) | 30.9% (inactive) | -11.6% (active) | 20.4% (inactive) | 13% (inactive) | 21.4% (inactive)
CN(C)c1ccc2nc3ccc(=O)cc-3sc2c1 | 36.2% (inactive) and 37.2% (inactive) | 39.9% (inactive) and 40.7% (inactive) | 94.9% (inactive) and 36.7% (inactive) | 55.8% (inactive) and 45.9% (inactive) | 21.2% (inactive) and 33.3% (inactive) |  | -94.8% (active) and -89.9% (active) | 5.56% (active) and 5.52% (active) | 77.6% (inactive) and 63% (inactive) | 13.8% (inactive) and 35.6% (inactive) | 41.3% (inactive) | 41.9% (inactive) and 34.5% (inactive) | 14.8% (inactive) and 31.4% (inactive) | 60.9% (inactive) and 67.4% (inactive) | 20% (inactive) and 21.7% (inactive) | 34.1% (inactive) and 22.3% (inactive) | 85.7% (inactive) | 13% (inactive) and 20.1% (inactive) | -18.7% (active) and 20.2% (inactive) | 32.5% (inactive) and 32.9% (inactive)
COc1ccc(-c2cc(-c3cccnc3)nc3sc4c(Cl)nnnc4c23)cc1OC | 69.9% (inactive) | 87.9% (inactive) | 81.5% (inactive) | 95.6% (inactive) | 92.1% (inactive) | 81.1% (inactive) | 84.4% (inactive) | 36.4% (inactive) |  | 98.3% (inactive) | 111% (inactive) | 92.9% (inactive) | 76.3% (inactive) | 129% (inactive) | 87.4% (inactive) | 101% (inactive) | 88.1% (inactive) | 33.6% (inactive) | 49.1% (inactive) | 
O=C1/C(=C/c2ccc(F)c(F)c2)CN(C(=O)C(Cl)Cl)C/C1=C\c1ccc(F)c(F)c1 | -74.9% (active) | -26.6% (active) | -84.7% (active) | -93.1% (active) | -99.3% (active) |  | -95.3% (active) | -90.1% (active) | -92.6% (active) | -53.4% (active) | -93.7% (active) | -75.3% (active) | -97.9% (active) | -94.6% (active) | -100% (active) | -92.1% (active) | -96.8% (active) | -3.13% (active) | -21% (active) | -85.2% (active)
CN1CCN(CCNC(=O)c2cccc(CN3c4cccc5c4C(=Cc4cccnc43)N(C)C5=O)c2)CC1 | 10.7% (inactive) | 17.7% (inactive) | -11.2% (active) | 42.9% (inactive) | 48.2% (inactive) |  | 12.9% (inactive) | 8.25% (active) | 67.8% (inactive) | 62% (inactive) | 40.8% (inactive) | 42.8% (inactive) | 14.3% (inactive) | 25.4% (inactive) | 23.5% (inactive) | 8.78% (active) | 30.9% (inactive) | 47% (inactive) | 47.4% (inactive) | 17.3% (inactive)
CCN1C(=O)/C(=c2\sc3n(c2=O)C2C(NN=3)N(CC)C(=O)N2CC)c2ccccc21 (centres undefined) | 19.3% (inactive) | 13% (inactive) | 5.72% (active) | 42% (inactive) | 32.3% (inactive) | 26.3% (inactive) | 12.7% (inactive) | 33% (inactive) | 54.2% (inactive) | 60.1% (inactive) | 65% (inactive) | 29.1% (inactive) | 51.2% (inactive) | 76.6% (inactive) | 38.5% (inactive) | 45.7% (inactive) | -25.4% (active) | 25.7% (inactive) | 26.6% (inactive) | 
O=C(NCc1cccnc1)/C(=C\c1ccc(Br)cc1)S(=O)(=O)c1ccccc1 | -33.2% (active) | -72.2% (active) | 9.38% (active) | -2.37% (active) | -87.1% (active) |  | -17.9% (active) | -89.5% (active) | -39.3% (active) | -44% (active) | 11.1% (inactive) | -30.2% (active) | 10.7% (inactive) | -59.4% (active) | -15.3% (active) | -2.88% (active) | -20.4% (active) | 25.2% (inactive) | 64.1% (inactive) | -31.3% (active)
BrC1=C(Br)C(Br)(Br)C(Br)=C1Br | 60.8% (inactive) | 63.9% (inactive) | 72.7% (inactive) | 92.3% (inactive) | 91.9% (inactive) |  | 102% (inactive) | 45.5% (inactive) | 93% (inactive) | 95.3% (inactive) | 109% (inactive) | 86.2% (inactive) | 79.3% (inactive) | 97.8% (inactive) | 88.5% (inactive) | 87.3% (inactive) | 109% (inactive) | 17.5% (inactive) | 17.1% (inactive) | 71% (inactive)
